Reference: PubChem BioAssay (NCI)
Compounds without any hit were thinned out: in the full panel of roughly 83,000, 20% have a hit.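 Cells were grown in 96-well plates and exposed to the test compound at a single concentration for 48 hours; results are reported as percent growth, with values below 10 considered active.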 Values without a mark were called inactive. Activity calls are given as the source filed them.

Tested on: HL-60(TB) leukemia
Experiment: NCI-60 one-dose screen, 48 h (100 = growth as untreated, 0 = no growth, -100 = all killed)
Details: 10 µM unless noted

Row | SMILES | growth
1 | CCOC(=O)c1c(NC(=O)c2cccc(C(F)(F)F)c2)sc2c3c(ccc12)OCN(C)C3 | -56.3% (active)
2 | NC(N)=NS(=O)(=O)c1ccc(N=Nc2c(N)nn(-c3ccc([N+](=O)[O-])cc3[N+](=O)[O-])c2N)cc1 | 97.3%
3 | CCc1ccc(NC(=O)N[C@@H](Cc2cccc(F)c2)C(=O)N[C@@H]2C(=O)N3CCC[C@H]3C(=O)N3CCCC[C@H]3C(=O)N[C@@H](CO)C(=O)N3C[C@H](C)C[C@H]3C(=O)O[C@H]2C)c(F)c1 | 13.3%
